The results in this text go back to PubChem BioAssay (Tox21).

Test [1] concerns the target Cytochrome P450 1A2 (Homo sapiens) (UniProt P05177). Nature of the test: Cytochrome P450 Family 1 Subfamily A Member 2 (CYP1A2) small molecule antagonists: luciferase reporter qHTS assay (AID 1671199). As to activity change, negative = inhibition: series mostly up to about 120 µM. Summed up: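 Luminescence readout (relative luminescence units) after luciferin detection reagent, 20 min RT. Preceded by 1 h room-temperature CYP1A2 reaction with NADPH regeneration solution following 10 min compound preincubation with enzyme and proluciferin substrate. Furafylline positive control.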
For orientation: In a reporter assay the amount or activity of a reporter protein is the signal.

In test [2] the target is Voltage-gated inwardly rectifying potassium channel KCNH2 (Homo sapiens) (UniProt Q12809). Nature of the test: Human Ether-a-go-go-Related Gene (hERG) channel small molecule antagonists: fluorescence cell-based qHTS assay (AID 1671200).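 As to activity change, negative = inhibition: hERG-expressing U2OS cells given a thallium stimulus after FluxOR II dye loading; series mostly up to about 77 µM.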 The method in brief:
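Measured: Tl+ flux via fluorescence (480/540 nm) in hERG-expressing U2OS cells after 1 h dye loading at room temperature.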
Background: hERG is a cardiac potassium channel; its block is linked to QT prolongation.

In test [3] the target is Cytochrome P450 3A4 (Homo sapiens) (UniProt P08684). The test is described as follows: Cytochrome P450 Family 3 Subfamily A Member 4 (CYP3A4) small molecule antagonists: luciferase reporter qHTS assay (AID 1671201). As to activity change, negative = inhibition: series mostly up to about 120 µM. The method in brief:
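Setup: enzyme-substrate mix, compound pin transfer, 10 min RT. Reaction: NADPH regeneration solution, 1 h RT. Readout: detection reagent stops turnover, luminescence measured after 20 min, expressed in relative luminescence units.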

Each structure is given as a SMILES string. Records with an inconclusive call do not appear. A number with no mark means an inactive call. Activity calls are given as the source filed them. Calls follow the shape of the dose curve; as a rule, active = well fitted curve in the direction sought with a large enough effect in the repeat runs; inconclusive = weak or mixed curves; inactive = no such curve, though single readings can be large; an effect the other way counts as inactive or inconclusive.
% is scaled to controls: 0 for no effect and ±100 for the full control effect; potency is read from the fitted curve at half-maximal effect.
Also: nearly all actives have a fitted effect of over 50% in size.

Sequence of Voltage-gated inwardly rectifying potassium channel KCNH2 (Homo sapiens) (Q12809 whole entry, looked up): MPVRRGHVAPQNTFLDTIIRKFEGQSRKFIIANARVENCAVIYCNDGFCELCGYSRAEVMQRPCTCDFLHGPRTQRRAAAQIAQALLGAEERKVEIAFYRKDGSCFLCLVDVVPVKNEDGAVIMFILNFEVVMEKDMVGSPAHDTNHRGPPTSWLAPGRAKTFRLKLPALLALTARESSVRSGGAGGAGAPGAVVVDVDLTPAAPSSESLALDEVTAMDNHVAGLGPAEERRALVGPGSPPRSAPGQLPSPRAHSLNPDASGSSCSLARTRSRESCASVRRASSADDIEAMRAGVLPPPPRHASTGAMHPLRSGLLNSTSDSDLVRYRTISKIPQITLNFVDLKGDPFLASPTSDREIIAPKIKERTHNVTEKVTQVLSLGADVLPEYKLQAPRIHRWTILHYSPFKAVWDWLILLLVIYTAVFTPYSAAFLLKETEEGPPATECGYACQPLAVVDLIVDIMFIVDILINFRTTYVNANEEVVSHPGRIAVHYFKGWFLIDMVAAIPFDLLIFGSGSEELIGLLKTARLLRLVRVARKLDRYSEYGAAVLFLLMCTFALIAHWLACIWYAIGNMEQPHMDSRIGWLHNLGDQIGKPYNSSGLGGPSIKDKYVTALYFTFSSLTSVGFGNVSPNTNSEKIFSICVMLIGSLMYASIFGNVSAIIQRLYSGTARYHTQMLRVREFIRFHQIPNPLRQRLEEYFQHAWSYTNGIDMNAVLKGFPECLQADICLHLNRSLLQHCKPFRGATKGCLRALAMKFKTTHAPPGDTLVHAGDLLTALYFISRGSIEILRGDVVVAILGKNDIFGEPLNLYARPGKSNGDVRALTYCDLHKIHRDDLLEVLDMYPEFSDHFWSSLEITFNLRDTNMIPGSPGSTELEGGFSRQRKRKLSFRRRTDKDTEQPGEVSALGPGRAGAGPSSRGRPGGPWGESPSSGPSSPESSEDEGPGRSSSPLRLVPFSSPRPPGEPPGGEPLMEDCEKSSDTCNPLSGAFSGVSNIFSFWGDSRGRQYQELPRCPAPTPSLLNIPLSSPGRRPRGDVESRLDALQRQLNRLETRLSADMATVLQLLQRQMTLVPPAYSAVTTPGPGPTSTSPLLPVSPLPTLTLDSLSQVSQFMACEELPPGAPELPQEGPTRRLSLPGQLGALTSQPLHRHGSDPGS
Sequence of Cytochrome P450 3A4 (Homo sapiens) (P08684 whole entry, looked up): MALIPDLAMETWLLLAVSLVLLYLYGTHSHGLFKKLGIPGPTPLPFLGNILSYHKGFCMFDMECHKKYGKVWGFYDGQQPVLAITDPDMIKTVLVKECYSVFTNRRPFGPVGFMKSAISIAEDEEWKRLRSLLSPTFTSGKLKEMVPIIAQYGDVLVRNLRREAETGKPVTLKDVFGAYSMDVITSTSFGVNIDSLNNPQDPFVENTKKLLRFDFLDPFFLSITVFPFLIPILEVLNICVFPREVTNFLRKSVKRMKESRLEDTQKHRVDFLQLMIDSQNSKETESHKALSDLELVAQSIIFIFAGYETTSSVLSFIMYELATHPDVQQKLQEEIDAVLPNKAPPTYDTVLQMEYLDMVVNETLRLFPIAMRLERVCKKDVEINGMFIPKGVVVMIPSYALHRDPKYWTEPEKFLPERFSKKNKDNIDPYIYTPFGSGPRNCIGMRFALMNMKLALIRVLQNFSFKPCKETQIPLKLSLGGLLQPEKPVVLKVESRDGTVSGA
Sequence of Cytochrome P450 1A2 (Homo sapiens) (P05177 whole entry, looked up): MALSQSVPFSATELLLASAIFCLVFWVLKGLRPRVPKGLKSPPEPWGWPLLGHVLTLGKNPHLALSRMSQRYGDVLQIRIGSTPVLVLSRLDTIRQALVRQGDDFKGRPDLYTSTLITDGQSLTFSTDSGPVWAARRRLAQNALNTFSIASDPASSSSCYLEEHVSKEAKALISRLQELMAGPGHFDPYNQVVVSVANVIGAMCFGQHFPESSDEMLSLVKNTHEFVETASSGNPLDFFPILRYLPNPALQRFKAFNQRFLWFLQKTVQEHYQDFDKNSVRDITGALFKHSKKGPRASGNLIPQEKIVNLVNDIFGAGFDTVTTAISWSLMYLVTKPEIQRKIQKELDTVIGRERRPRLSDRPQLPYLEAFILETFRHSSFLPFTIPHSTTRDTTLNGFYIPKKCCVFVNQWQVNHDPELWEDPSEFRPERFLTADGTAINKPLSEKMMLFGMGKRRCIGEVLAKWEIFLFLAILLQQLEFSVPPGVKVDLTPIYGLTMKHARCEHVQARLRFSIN

As for `Cc1ccc2c(ccc3ccccc32)c1`, the Potency in test [1] was 3.18 µM (active). The Potency entry in test [2] and in test [3] was “inactive” throughout.
On to `CCCCC(CC)(CO)CO`, for which the Potency entry in test [1], in test [2] and in test [3] was “inactive” in each case.
In the case of `Cc1cccc(Oc2ccccc2)c1`, the results for the Potency in test [1], in test [2] and in test [3] were 34.7 µM (active), 13.5 µM (active) and 34.7 µM (active), respectively.
As for `CC(=O)CC(=O)c1ccccc1`, the Potency in test [1] was 40.2 µM (active); in test [3] it was 63.7 µM (active). Besides, in test [2], the Potency result is “inactive”.
In the same order, the values of `CN1CCC(=C2c3ccccc3CCc3sccc32)CC1` are “inactive”, “inactive” and 16.9 µM (active).
For `NCc1ccccc1`, in that order: 31.7 µM (active), “inactive” and “inactive”.
In the same order, the values of `CCCCCC(CO)CCC` (stereo unspecified) are “inactive”, “inactive” and “inactive”.
For `C=CC(C)(CCC=C(C)C)OC(=O)c1ccccc1` (stereo unspecified), the Potency in test [1] was 39.9 µM (active); in test [3], 31.7 µM (active).
For `CC(=O)OCCc1ccccc1`, the Potency result in test [1], in test [2] and in test [3] was “inactive” each time.
For `CC(C)CCCC(C)CCO` (stereo unspecified), the Potency entry in test [1], in test [2] and in test [3] was “inactive” throughout.
Consider `C=C(C)C(=O)OCCN(C)C`, for which the Potency entry in test [1] and in test [2] was “inactive” each time. Besides, the Potency in test [3] was 36 µM (active).
Turning to `O=C1Nc2cc(Cl)ccc2Oc2ccccc21`, the Potency in test [1] was 1.95 µM (active). For the same molecule, the Potency entry in test [2] and in test [3] was “inactive” each time.
Turning to `C[C@H](CCC(=O)O)[C@H]1CC[C@H]2[C@@H]3[C@H](O)C[C@@H]4C[C@H](O)CC[C@]4(C)[C@H]3CC[C@]12C`, the Potency in test [1] was 31.8 µM (active). For the same molecule, the Potency result in test [2] and in test [3] was “inactive” in each case.
Consider `C=C(C)C(=O)OCCOc1ccccc1`, for which the Potency in test [1] was 25.2 µM (active). Further, the Potency result in test [2] and in test [3] was “inactive” in each case.
Regarding `O=C(Cl)c1c(Cl)cccc1Cl`, the Potency result in test [1], in test [2] and in test [3] was “inactive” in each case.
As for `CCCCCCc1ccc(N)cc1`, the Potency in test [1] is 28.3 µM (active); in test [3], 35.6 µM (active). For the same molecule, the Potency entry in test [2] is “inactive”.
In the same order, the values of `COc1ccc(C(C)=O)cc1` are 29.1 µM (active), “inactive” and “inactive”.
For `Cc1ccc(C(=O)C(C)CN2CCCCC2)cc1` (stereo unspecified), in that order: “inactive”, “inactive” and “inactive”.
In the same order, the values of `CCOc1ccc(NC(=O)CC(C)=O)cc1` are 31.7 µM (active), “inactive” and “inactive”.
For the molecule `CCCCOC(=O)/C=C\C(=O)OCCCC`, in test [1], the Potency was 7.34 µM (active). For the same molecule, the Potency result in test [2] and in test [3] was “inactive” throughout.
As to `O=C=NC1CCC(CC2CCC(N=C=O)CC2)CC1` (stereo unspecified), the Potency in test [1] was 44.8 µM (active); in test [3] it was 3.99 µM (active). For the same molecule, the Potency entry in test [2] was “inactive”.
For `Cc1ccccc1N=Nc1ccc(N=Nc2c(O)ccc3ccccc23)c(C)c1`, in that order: 13.8 µM (active), “inactive” and “inactive”.
In the same order, the values of `CCCCCCCCN(C)C` are “inactive”, “inactive” and “inactive”.
Regarding `CCN1CCC[C@H]1CNC(=O)c1c(OC)ccc(Br)c1OC`, the Potency result in test [1] and in test [2] was “inactive” each time.
With `O=C1c2cccc(O)c2C(=O)c2c(O)cc(CO)cc21`, the Potency in test [1] was 8.94 µM (active). For the same molecule, the Potency result in test [2] and in test [3] was “inactive” each time.
For the molecule `CC(CN)CCCN` (stereo unspecified), the Potency result in test [1] and in test [2] was “inactive” throughout. In test [3], the Potency is 6.33 µM (active).
Turning to `CC(=O)OC/C=C/c1ccccc1`, the Potency in test [1] is 31.7 µM (active). Moreover, the Potency entry in test [2] and in test [3] was “inactive” each time.
Turning to `Cc1ncsc1CCO`, the Potency entry in test [1], in test [2] and in test [3] was “inactive” in each case.
For the molecule `CCCC(C)C`, in test [1], the Potency is 63.9 µM (active). Further, the Potency entry in test [2] and in test [3] was “inactive” each time.
Regarding `O=S(=O)(O)c1ccc(O)c2ncccc12`, the Potency result in test [1], in test [2] and in test [3] was “inactive” throughout.
As for `CC(=O)N(CC(=O)N(C)C)c1ccccc1`, the Potency result in test [1], in test [2] and in test [3] was “inactive” in each case.
As to `O=C(O)Cn1c(C(=O)Nc2nc(-c3ccccc3Cl)cs2)cc2ccccc21`, the Potency result in test [1], in test [2] and in test [3] was “inactive” each time.
For `NC(N)=NN=C(/C=C/c1ccc([N+](=O)[O-])o1)/C=C/c1ccc([N+](=O)[O-])o1`, in test [2], the Potency was 2.39 µM (active).
For the molecule `CCN(CC)C(C)CN1c2ccccc2Sc2ccccc21` (stereo unspecified), the Potency in test [1] was 7.76 µM (active). Also, the Potency result in test [3] was “inactive”.
Turning to `Oc1ccc(C(O)CNCCCCCCNCC(O)c2ccc(O)c(O)c2)cc1O` (stereo unspecified), the Potency result in test [2] and in test [3] was “inactive” each time.
Take `C1=Cc2ccccc2C1`: the Potency result in test [2] and in test [3] was “inactive” each time.
`Cc1cccc(C(C)(C)C)c1O`: the Potency result in test [2] was “inactive”.
Same read-out and setting: in the case of `O=C(O)Cc1cc(I)c(Oc2ccc(O)c(I)c2)c(I)c1` it was “inactive”.
As for `N#CCc1cccc(C(F)(F)F)c1`, the Potency result in test [2] and in test [3] was “inactive” in each case.
For `CC(C)=CCCC(C)CC=O` (stereo unspecified), the Potency entry in test [2] is “inactive”.
In the case of `N#Cc1c(F)cccc1F`, the Potency entry in test [2] and in test [3] was “inactive” in each case.
For the molecule `CN(c1nccc(=O)[nH]1)C1CCN(c2nc3ccccc3n2Cc2ccc(F)cc2)CC1`, the Potency in test [2] is 2.39 µM (active).
For `CC(Cc1cccc(C(F)(F)F)c1)NCCOC(=O)c1ccccc1` (stereo unspecified), in test [2], the Potency is 8.49 µM (active).
On to `C=CC(=O)OCCOC(=O)CCC(=O)O`, for which the Potency entry in test [2] is “inactive”. Moreover, the Potency in test [3] was 31.7 µM (active).
As to `CN(C)CCCOc1nn(Cc2ccccc2)c2ccccc12`, the Potency in test [2] was 4.25 µM (active).
With `CCN(CCO)CCCC(C)Nc1ccnc2cc(Cl)ccc12` (stereo unspecified), the activity change, negative = inhibition in test [2] was 9.57% [at 6.97 µM].
For the molecule `CCCCCCCCCCCCC(=O)O`, in test [2], the Potency result is “inactive”.
In the case of `CCCCOc1cc(C(=O)OCCN(CC)CC)ccc1N`, the Potency result in test [3] was “inactive”.
Take `Cc1ccccn1`: in test [2], the Potency result is “inactive”.
On to `CCCCCCCCCCCCCCCBr`, for which the Potency entry in test [2] and in test [3] was “inactive” throughout.
With `O=S1(=O)N=C(O)c2ccccc21`, the Potency entry in test [2] is “inactive”.
Take `NCCCOCCOCCOCCCN`: the Potency result in test [2] and in test [3] was “inactive” throughout.
Regarding `CCCCOCCOCCOCCOCCO`, the Potency entry in test [2] and in test [3] was “inactive” each time.
For the molecule `O=C(O)/C=C/c1cnc[nH]1`, the Potency result in test [2] and in test [3] was “inactive” throughout.
As for `CCOc1nc2cccc(C(=O)O)c2n1Cc1ccc(-c2ccccc2-c2nn[nH]n2)cc1`, the Potency entry in test [2] is “inactive”.
Consider `CC[C@@H]1C[C@H](N(Cc2cc(C(F)(F)F)cc(C(F)(F)F)c2)C(C)=O)c2cc(C(F)(F)F)ccc2N1C(=O)OC(C)C`, for which the Potency result in test [2] is “inactive”. Moreover, in test [3], the Potency is 0.894 µM (active).
For the molecule `CCCCCCCCCCCCCCCC(=O)OC/C=C(C)/C=C/C=C(C)/C=C/C1=C(C)CCCC1(C)C`, the Potency result in test [2] was “inactive”.
`CCOC(=O)CC(=O)c1cc(F)c(Cl)nc1Cl`: the Potency result in test [2] and in test [3] was “inactive” in each case.
On to `N=C(N=C(N)N)N1CCOCC1`, for which the Potency entry in test [2] and in test [3] was “inactive” each time.
For `N[C@H]1C(O)O[C@H](CO)[C@H](O)[C@@H]1O` (stereo partly specified), the Potency result in test [1] and in test [3] was “inactive” each time.
Turning to `CC1=CCC(C(C)C)C=C1` (stereo unspecified), in test [2], the Potency entry is “inactive”. Also, the Potency in test [3] is 25.2 µM (active).
For the molecule `OCC1CC2CC1C1CCC(CO)C21` (stereo unspecified), the Potency entry in test [2] is “inactive”.
Consider `CNCC[C@@H](Oc1ccccc1C)c1ccccc1`, for which, in test [3], the Potency result is “inactive”.
Consider `NC[C@H]1O[C@H](O[C@H]2[C@H](O)[C@@H](O[C@H]3O[C@H](CO)[C@@H](O)[C@H](N)[C@H]3O)[C@H](N)C[C@@H]2N)[C@H](O)[C@@H](O)[C@@H]1O`, for which the activity change, negative = inhibition is 0.203% [at 6.97 µM] in test [2] and 8.95% [at 10.5 µM] in test [3].
Consider `CCC(=O)OC(C)(C)C1CC=C(C)CC1` (stereo unspecified), for which, in test [2], the Potency entry is “inactive”.
`N#CCCNCCC#N`: the Potency entry in test [2] and in test [3] was “inactive” each time.
Turning to `CCCCCCCCCC=O`, in test [2], the Potency entry was “inactive”.
As for `O=C(c1ccccc1)c1ccc2n1CCC2C(=O)O` (stereo unspecified), the Potency entry in test [2] and in test [3] was “inactive” throughout.
Consider `O=[N+]([O-])c1cccc(Cl)c1Cl`, for which the Potency entry in test [2] and in test [3] was “inactive” throughout.
For the molecule `CN(C)C/C=C(/c1ccc(Br)cc1)c1cccnc1`, the Potency in test [2] is 13.4 µM (active).
